50 compounds from PubChem BioAssay AID1345083 (National Center for Advancing Translational Sciences (NCATS), 2018) can be followed below.

Each structure is given as a SMILES string. About 6,200 (6.6%) of roughly 94,000 compounds were called active. Another 31% or so got no clear call; they are omitted. Many of the other results were omitted from the sample, so actives are more common in it than they were. A number with no mark means an inactive call. Calls follow the shape of the dose curve; as a rule, active = well fitted inhibition curve with a large enough effect; inconclusive = small, poorly fitted or top-dose-only effect; inactive = flat fitted curve, though single readings scatter.
% is scaled to controls: 0 for no effect and ±100 for the full control effect; potency is read from the fitted curve at half-maximal effect.

The assay is described as follows: Cytotoxic Profiling in HEK 293 Cell Line of Diverse Libraries Using Quantitative High-Throughput Screening. Also: nearly all actives have a fitted effect of over 60% in size. Particulars: HEK 293 viability, ATP luminescence (CellTiter-Glo), 48-72 h; series mostly up to 115 µM; activity change, negative = cytotoxicity: at the top concentration. The method, boiled down:
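CellTiter-Glo luminescence (cellular ATP) was read after 48 or 72 hr of compound exposure at 37 degree Celsius. Cells were HEK 293 plated at 250 cells/well.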
Background: In ATP-based viability assays light output follows the ATP content of the culture.
For the compound `O=C1Nc2cnccc2C2(CCN(C(=O)c3ccccc3F)C2)O1` (stereo not given), the “activity change, negative = cytotoxicity” value was -11.1% [at 172 µM].
`CNC(=O)[C@@H](Cc1ccccc1)N1CCC[C@H]1C(=O)NCC1CC1`: the “activity change, negative = cytotoxicity” value is -15% [at 172 µM].
Still for that read-out and setting: to `CCCC(=O)N(C)CC1CCOCC1` belongs 9.81%; to `CN1C[C@@H](NC(=O)c2cnccn2)C[C@H]1c1nc(-c2ccc3c(c2)OCO3)no1`, -7.22% [at 172 µM].
Regarding `COC[C@H]1C[C@@H](NC(=O)c2cc(C)oc2C(F)(F)F)[C@H](O)[C@@H]1O`, the “activity change, negative = cytotoxicity” value is -0.359% [at 172 µM].
Still for that read-out and setting: then `COCCNC(=O)N1CCc2nn(Cc3ccccc3)c(=O)n2CC1`, with -1.17%; and `CN1CCN(C(=O)c2ccc3c(c2)OCCO3)CC1=O`, with 3.69%.
On the same count and under the same terms, then `COc1cccc(CN2CC[C@@](C)(O)[C@H](N3CCCC3)C2)c1`, with -1.62%; and `CC(C)N1Cc2cc(C(=O)O)sc2C1`, with 10.9%.
With `CCN1c2cc(C(=O)NCc3ccccc3C(F)(F)F)ccc2C(=O)N2CCCCCC21` (stereo not given), the Potency is 39.8 µM (active).
For `Cc1ccccc1CN1CCC(N2CCCC(C(=O)NC3CC3)C2)CC1` (stereo not given), the “activity change, negative = cytotoxicity” value was -0.659%.
Same read-out and setting: to `Cn1cccc1C(=O)N[C@H]1C[C@@H](C(=O)O)N(C(=O)CSCC(=O)N2C[C@@H](NC(=O)c3cccn3C)C[C@H]2C(=O)O)C1` belongs -0.641%; to `O=C(c1ccoc1)N1CCC(Oc2ncccc2C(=O)N2CCOCC2)C1` (stereo not given), 2.21%.
For `COc1ccc(F)cc1-c1ccc(CN2CCCCC2C(=O)NCc2ccccn2)cc1` (stereo not given), the Potency was 25.1 µM (active).
Still for that read-out and setting: then `Cc1ccc(N2CCN(C(=O)c3ccc4c(c3)N(C)C3CCCCCN3C4=O)CC2)cc1` (stereo not given), with 39.8 µM (active).
In the case of `COCC(=O)Nc1nc2c(s1)C[C@@H]1[C@](C)(CO)[C@H](O)CC[C@@]1(C)[C@@H]2CC(=O)NCCN1CCOCC1`, the “activity change, negative = cytotoxicity” value is 1.71%.
On the same count and under the same terms, to `CCOc1ccccc1CN1CCCOCCNC(=O)CC1` belongs 4.71%.
On the same count and under the same terms, then `Cn1cnc(S(=O)(=O)N2CCC(c3noc(-c4ccccc4)n3)C2)c1` (stereo not given), with -20.7%; and `O=C(NC1CCCN(c2nc3ncccc3o2)C1)c1ccc(F)cc1` (stereo not given), with -15.2% [at 172 µM].
With `CC(C)C(=O)N1CCC(OC2CCN(Cc3ccccc3)CC2)CC1`, the “activity change, negative = cytotoxicity” value was -18.1%.
On the same count and under the same terms, to `Cc1noc(C)c1C(=O)N[C@@H]1CN(c2ccncn2)C[C@H]1CN(C)C` belongs -7.32%; to `O=C(Cn1nc2c(cc1=O)CCCC2)Nc1nc(-c2ccc3c(c2)OCCCO3)cs1`, 1.44%; to `CC(=O)N1CCN(C(=O)C[C@@H]2c3nc(NC(=O)c4cccs4)sc3C[C@@H]3[C@](C)(CO)[C@H](O)CC[C@]32C)CC1`, 2.61%.
On the same count and under the same terms, to `CNC(=O)[C@@H]1CN(Cc2ccncc2)C[C@H]1COC` belongs -14.9%; to `CCOC(=O)[C@H]1[C@@H](O)C(=O)N(Cc2ccccc2)C12CCN([S+](C)(=O)[O-])CC2`, -4.69%.
Still for that read-out and setting: to `O=C1CCN(C(=O)C2COc3ccccc3O2)CCOCCN1` (stereo not given) belongs -13.6%.
On to `O=C1CC(c2ccccc2)N(Cc2ccncc2)CCCN(C(=O)COc2ccccc2)CCN1` (stereo not given), for which the “activity change, negative = cytotoxicity” value is -3.56%.
Still for that read-out and setting: then `CCOc1cc(=O)n2c(c1C(=O)NCc1cccc(Cl)c1)CCCC2`, with -25.7%.
As to `O=C(C1CCCN(Cc2cccc(-c3ccc(F)cc3F)c2)C1)N1CCCCC1` (stereo not given), the Potency is 31.6 µM (active).
Take `O=C(c1ccoc1)N1CCCN(C(=O)C2COc3ccccc3C2)CC1` (stereo not given): the “activity change, negative = cytotoxicity” value was -24.8%.
In the case of `Cc1cccc(S(=O)(=O)N2CCC(n3cnnc3C(C)C)CC2)c1`, the “activity change, negative = cytotoxicity” value is -28.1%.
Turning to `C[C@@H](NC(=O)C1=C[C@@H](NC(=O)CC2(CC(=O)O)CCCC2)[C@@H](O)[C@H](O)C1)C(N)=O`, the “outcome” value is “inactive [at 172 µM]”.
In the case of `CC(C)C(=O)Nc1ccc(C2(C(=O)NCCN3CCCCC3)CCCCC2)cc1`, the “activity change, negative = cytotoxicity” value was -15.8%.
With `CSCC(=O)N1CCc2[nH]nc(-c3ccc4c(c3)OCO4)c2C1`, the “activity change, negative = cytotoxicity” value is -4.07%.
On the same count and under the same terms, to `O=C(Nc1ccccc1F)N1CCc2nnc(C3CC3)n2CC1` belongs -8.81%.
Turning to `COc1ccccc1C(O)c1nc(Nc2ccc(C(F)(F)F)cc2)n[nH]1` (stereo not given), the Potency is 89.1 µM (active).
Still for that read-out and setting: then `Cc1noc(C)c1[S+](=O)([O-])NC1CCN(Cc2ccc(-c3ccsc3)cc2)C1` (stereo not given), with 39.8 µM (active); and `O=C(Nc1cccc(Cl)c1)[C@@H]1C[C@H](c2ccc(F)cc2)N([S+](=O)([O-])C2CC2)C1`, with 79.4 µM (active).
Take `COc1cccc(NC(=O)N[C@H]2CCN(C(=O)C=C(C)C)[C@@H]2C(=O)N[C@@H](Cc2cccs2)C(N)=O)c1`: the “activity change, negative = cytotoxicity” value was -0.217%.
Same read-out and setting: to `CC(=O)NCc1nnc2n1C(C(=O)N1CCN(C)CC1)CC2` (stereo not given) belongs -19% [at 172 µM].
Turning to `Cc1nn(CCC#N)c(C)c1[C@@H]1C=C[C@@H](NS(=O)(=O)c2ccccc2)C1`, the “activity change, negative = cytotoxicity” value was -9.74% [at 172 µM].
On the same count and under the same terms, to `NCC(=O)N1Cc2ccccc2CC2(CCCCN2CC2CCOCC2)C1` (stereo not given) belongs -4.35%.
Take `COc1ccc(NC(=O)[C@@H]2C[C@@H](c3ccc(F)cc3)N(CCOc3ccccc3)C2)cn1`: the Potency is 39.8 µM (active).
Turning to `N#Cc1ccc(C(=O)N2C[C@@H]3C[C@H](C2)c2ccc(-c4ccc(OC(F)(F)F)cc4)c(=O)n2C3)cc1`, the “activity change, negative = cytotoxicity” value is -16.7%.
The same measure, in the same setting: to `CC(=O)Nc1ccc2c(c1)nc1n2[C@@H](CNCc2ccncc2F)COC1` belongs 4.05% [at 172 µM]; to `O=C1CCN(Cc2ccncc2)CCCC(C(=O)Nc2cccc(F)c2)CCN1` (stereo not given), -1.43%.
Still for that read-out and setting: to `C=CCN1CCN(C(=O)C2CCCN(C(=O)c3ccccc3)CCC(=O)NCC2)CC1` (stereo not given) belongs 4.32%.
Consider `CC[C@H]1CN(C(=O)c2cccnc2)CC[C@H]1CC(=O)NCc1cccnc1`, for which the “activity change, negative = cytotoxicity” value was -7.23% [at 172 µM].
As for `Cn1cc(CN2CCOC[C@H](Oc3ccc(S(C)(=O)=O)cc3)C2)c2ccccc21`, the Potency was 50.1 µM (active).
`N#Cc1cccc(NC(=O)O[C@@H]2CO[C@H]3[C@@H]2OC[C@@H]3Nc2nccc(-c3ccccc3)n2)c1`: the Potency is 22.4 µM (active).
